Results published in the supplement of paper PMC11732987, “Enantioselective OTUD7B fragment discovery through chemoproteomics screening and high-throughput optimisation” (Communications Chemistry, 2025).

biological target: T1, VCPIP1 (UniProt Q96JH7); experiment: log2 ratio of Biotin-Ahx-Ub-VS probe labelling (fragment/DMSO); higher = less target engagement (more negative = stronger competition), active = hit call of the paper (q ≤ 0.05, log2 ratio ≤ -1); details: compound concentration: 200 uM; treatment time: 3 h
T1 sequence (whole entry): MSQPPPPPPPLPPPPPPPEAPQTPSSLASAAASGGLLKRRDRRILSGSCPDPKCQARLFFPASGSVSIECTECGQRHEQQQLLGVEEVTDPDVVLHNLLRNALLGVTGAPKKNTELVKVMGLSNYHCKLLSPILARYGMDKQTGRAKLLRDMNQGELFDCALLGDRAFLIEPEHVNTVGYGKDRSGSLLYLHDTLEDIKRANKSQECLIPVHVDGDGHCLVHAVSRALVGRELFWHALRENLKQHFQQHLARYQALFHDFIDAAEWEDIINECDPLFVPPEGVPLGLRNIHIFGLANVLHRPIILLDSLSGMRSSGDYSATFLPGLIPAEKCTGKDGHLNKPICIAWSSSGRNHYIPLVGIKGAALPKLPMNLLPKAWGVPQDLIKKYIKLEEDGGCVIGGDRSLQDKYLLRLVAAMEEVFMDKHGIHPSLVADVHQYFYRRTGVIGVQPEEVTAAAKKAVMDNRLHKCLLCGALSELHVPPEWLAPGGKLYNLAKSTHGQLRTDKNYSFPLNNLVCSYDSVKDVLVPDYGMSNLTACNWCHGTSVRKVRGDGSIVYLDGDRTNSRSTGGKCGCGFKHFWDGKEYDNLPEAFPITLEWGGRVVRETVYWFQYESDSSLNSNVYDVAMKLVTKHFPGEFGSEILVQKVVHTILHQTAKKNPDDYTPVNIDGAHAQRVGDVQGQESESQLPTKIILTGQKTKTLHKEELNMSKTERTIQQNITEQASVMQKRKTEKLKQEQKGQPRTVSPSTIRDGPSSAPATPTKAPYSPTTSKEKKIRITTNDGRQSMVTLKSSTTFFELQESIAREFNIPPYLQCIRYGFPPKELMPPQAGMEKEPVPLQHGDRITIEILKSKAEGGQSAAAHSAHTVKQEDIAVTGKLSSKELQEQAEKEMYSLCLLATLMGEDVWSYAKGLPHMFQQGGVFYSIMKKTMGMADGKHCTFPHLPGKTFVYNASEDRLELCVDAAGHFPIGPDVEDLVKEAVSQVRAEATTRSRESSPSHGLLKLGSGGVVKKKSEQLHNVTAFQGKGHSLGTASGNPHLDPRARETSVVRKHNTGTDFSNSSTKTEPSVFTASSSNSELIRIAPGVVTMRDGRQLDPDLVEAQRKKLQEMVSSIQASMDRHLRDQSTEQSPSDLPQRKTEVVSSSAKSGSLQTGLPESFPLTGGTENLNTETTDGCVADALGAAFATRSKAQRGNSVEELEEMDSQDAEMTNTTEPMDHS
Method: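 Competitive ABPP in HEK293T cell lysate. Lysates were treated with each chloroacetamide fragment at 200 µM for 3 h, then with Biotin-Ahx-Ub-VS (0.5 µM, 1 h), NeutrAvidin-enriched and analysed by diaPASEF LC-MS/MS. Protein LFQ was median-normalised; average log2 ratio is fragment/DMSO from an unpaired t-test (n=3 treated, n=44 DMSO). Hits: q ≤ 0.05, log2 ratio ≤ -1, unique peptides ≥ 2.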

SMILES	log2 ratio of Biotin-Ahx-Ub-VS probe labelling
COc1ccc(CN(C)C(=O)CCl)cc1	-1.54 (active)
Cc1ccccc1CN(C)C(=O)CCl	-1.46 (active)
COCC1C=CCCN1C(=O)CCl (stereo not given)	-0.426 (inactive)
O=C(CCl)N1CCC(c2nc3ccccc3o2)CC1	-2.76 (active)
Cc1cc(CC(C)NC(=O)CCl)n[nH]1 (stereo not given)	0.107 (inactive)
CCN1C(=O)C2CN(C(=O)CCl)CCN2C1=O (stereo not given)	0.103 (inactive)
O=C(CCl)NC1CCOc2ccccc21 (stereo not given)	-2.21 (active)
O=C(CCl)N1CCOC2(CCC2)C1	-0.0688 (inactive)
N#Cc1ccccc1N1CCN(C(=O)CCl)CC1	-1.53 (active)
O=C(CCl)Nc1ccc(Cl)c(F)c1	-1.86 (active)
Cc1ccccc1C1(CNC(=O)CCl)CCOCC1	-0.843 (inactive)
CN(C(=O)CCl)c1nc2ccccc2s1	-0.54 (inactive)
Cc1cccc(N(CCC#N)C(=O)CCl)c1C	-2.23 (active)
CC(O)CC1CCN(C(=O)CCl)CC1 (stereo not given)	-0.106 (inactive)
Cc1cccn2cc(CCNC(=O)CCl)nc12.Cl	-1.07 (active)
O=C(CCl)N1CCC(S(=O)(=O)c2ccc(F)cc2)CC1	-0.527 (inactive)
C#Cc1cccc(NC(=O)CCl)c1	-2.17 (active)
O=C(CCl)N(C1=CCCCC1)C1CC1	-0.286 (inactive)
Cl.O=C(CCl)N1CCn2cncc2C1	-0.196 (inactive)
O=C(CCl)Nc1cc(Cl)ccc1C(=O)O	-0.241 (inactive)

SMILES	log2 ratio of Biotin-Ahx-Ub-VS probe labelling
Cl.O=C(CCl)N1CC(c2ccc(Br)cn2)C1	-1.3 (active)
COc1ccccc1C(C)NC(=O)CCl (stereo not given)	-0.998 (inactive)
COc1cccc(CN(C)C(=O)CCl)c1	-0.854 (inactive)
C/C(=C\CNC(=O)CCl)c1cnn(C)c1.Cl	-1.53 (active)
Cc1cccc(C)c1NC(=O)CCl	-0.74 (inactive)
Cl.Cn1c(CNC(=O)CCl)nc2cccnc21	-0.977 (inactive)
Cl.Cn1nc2c(c1CNC(=O)CCl)CCCC2	-1.63 (active)
Cc1nnc(C(NC(=O)CCl)c2ccccc2)n1C (stereo not given)	0.452 (inactive)
Cl.Cn1cnc2cc(CNC(=O)CCl)ccc21	-1.11 (active)
Cl.Cn1nccc1C(NC(=O)CCl)c1ccccc1 (stereo not given)	-1.2 (active)
O=C(CCl)Nc1nc(-c2cccs2)cs1	-2.02 (active)
C[C@H]1CN(C(=O)CCl)CCN1C(=O)c1cnn(C)c1.Cl	-0.157 (inactive)
Cc1ccc(CC(NC(=O)CCl)c2ccccn2)cc1.Cl (stereo not given)	-1.64 (active)
O=C(CCl)N1CCCN(C(=O)c2ccc(Cl)cc2)CC1	-0.589 (inactive)
O=C(CCl)N1CCCCCC1c1ncon1 (stereo not given)	-0.233 (inactive)
O=C(CCl)N1CCC2(CCC(O)CC2)CC1	-0.183 (inactive)
Cc1cccc(C(CNC(=O)CCl)N2CCOCC2)c1.Cl (stereo not given)	-0.833 (inactive)
Cl.O=C(CCl)NCCN1CCc2ccccc21	-1.9 (active)
O=C(CCl)NC1CCS(=O)(=O)c2ccccc21 (stereo not given)	-1.22 (active)
Cc1cc(C2CCCN2C(=O)CCl)nn1C.Cl (stereo not given)	-0.866 (inactive)
